Data reported in publication PMC7862700, “An all-to-all approach to the identification of sequence-specific readers for epigenetic DNA modifications on cytosine”.

How the values were obtained:
Test in all cases: DAPPL (digital affinity profiling via proximity ligation, sequencing); 10 mM Tris-HCl pH 7.5, 50 mM NaCl, 1 mM DTT, 4% glycerol, room temperature, 30 min; GST-TFs on glutathione beads, 16-mer random dsDNA library, 0.1% formaldehyde crosslink after washing; high values mean tight binding
Conditions in all cases: protein: recombinant; tags: N-terminal GST; dsDNA, one strand shown
[1] = molecular target: T1, FLI1 (Homo sapiens, UniProt Q01543 1-452)
T1 sequence: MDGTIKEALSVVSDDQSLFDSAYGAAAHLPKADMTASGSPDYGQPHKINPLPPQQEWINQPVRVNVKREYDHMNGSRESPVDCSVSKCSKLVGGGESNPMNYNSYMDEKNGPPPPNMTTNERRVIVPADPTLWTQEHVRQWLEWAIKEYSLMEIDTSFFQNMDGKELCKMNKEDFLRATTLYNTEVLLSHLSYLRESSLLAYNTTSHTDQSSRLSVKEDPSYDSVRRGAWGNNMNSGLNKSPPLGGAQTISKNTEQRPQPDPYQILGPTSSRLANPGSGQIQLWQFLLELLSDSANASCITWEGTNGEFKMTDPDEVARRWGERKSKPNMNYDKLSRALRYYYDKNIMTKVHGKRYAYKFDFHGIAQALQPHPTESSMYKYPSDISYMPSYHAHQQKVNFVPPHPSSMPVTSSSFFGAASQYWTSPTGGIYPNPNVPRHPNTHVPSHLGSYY
How it was run: (§1)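 Binding signal is each hexamer's read frequency for a factor divided by its frequency in the tag-only sample. The factors were GST-fused human transcription factors from yeast, captured on glutathione beads, DNA-barcoded and pooled with that sample. Pools were incubated with 200 nmole of a random double-stranded 16-mer DNA library in Tris/NaCl/DTT/glycerol buffer at room temperature for 30 min, then washed, crosslinked with 0.1% formaldehyde, proximity-ligated with BsaI/T4 ligase (1 h, 37 °C), PCR-amplified and sequenced on an Illumina NextSeq500.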

[2] = molecular target: T2, ELK1 (Homo sapiens, UniProt P19419 1-428)
T2 sequence: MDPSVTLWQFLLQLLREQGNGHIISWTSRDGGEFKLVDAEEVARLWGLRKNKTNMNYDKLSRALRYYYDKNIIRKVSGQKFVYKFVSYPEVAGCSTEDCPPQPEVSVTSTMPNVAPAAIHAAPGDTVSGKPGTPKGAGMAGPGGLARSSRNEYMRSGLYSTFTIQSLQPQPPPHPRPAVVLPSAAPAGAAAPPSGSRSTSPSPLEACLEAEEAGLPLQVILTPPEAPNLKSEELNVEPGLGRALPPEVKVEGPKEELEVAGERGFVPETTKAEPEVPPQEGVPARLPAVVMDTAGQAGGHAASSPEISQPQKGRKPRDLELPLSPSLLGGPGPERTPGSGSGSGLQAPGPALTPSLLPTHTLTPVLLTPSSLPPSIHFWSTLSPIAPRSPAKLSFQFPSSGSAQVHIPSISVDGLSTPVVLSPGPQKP
How it was run: as §1

[3] = molecular target: T3, GABPA (Homo sapiens, UniProt Q06546 1-454)
T3 sequence: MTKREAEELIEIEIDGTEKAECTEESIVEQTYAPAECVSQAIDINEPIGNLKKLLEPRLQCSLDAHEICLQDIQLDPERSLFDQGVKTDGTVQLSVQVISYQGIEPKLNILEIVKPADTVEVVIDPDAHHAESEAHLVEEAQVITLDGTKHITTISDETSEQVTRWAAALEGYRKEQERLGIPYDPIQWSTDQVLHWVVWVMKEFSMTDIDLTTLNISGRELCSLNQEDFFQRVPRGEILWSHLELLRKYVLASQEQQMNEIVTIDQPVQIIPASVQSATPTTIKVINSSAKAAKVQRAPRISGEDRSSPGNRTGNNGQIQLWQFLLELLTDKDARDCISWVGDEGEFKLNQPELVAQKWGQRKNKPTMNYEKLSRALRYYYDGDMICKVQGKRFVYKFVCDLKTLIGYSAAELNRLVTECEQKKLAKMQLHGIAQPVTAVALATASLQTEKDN
How it was run: as §1

[4] = molecular target: T4, ERG (Homo sapiens, UniProt P11308 1-479)
T4 sequence: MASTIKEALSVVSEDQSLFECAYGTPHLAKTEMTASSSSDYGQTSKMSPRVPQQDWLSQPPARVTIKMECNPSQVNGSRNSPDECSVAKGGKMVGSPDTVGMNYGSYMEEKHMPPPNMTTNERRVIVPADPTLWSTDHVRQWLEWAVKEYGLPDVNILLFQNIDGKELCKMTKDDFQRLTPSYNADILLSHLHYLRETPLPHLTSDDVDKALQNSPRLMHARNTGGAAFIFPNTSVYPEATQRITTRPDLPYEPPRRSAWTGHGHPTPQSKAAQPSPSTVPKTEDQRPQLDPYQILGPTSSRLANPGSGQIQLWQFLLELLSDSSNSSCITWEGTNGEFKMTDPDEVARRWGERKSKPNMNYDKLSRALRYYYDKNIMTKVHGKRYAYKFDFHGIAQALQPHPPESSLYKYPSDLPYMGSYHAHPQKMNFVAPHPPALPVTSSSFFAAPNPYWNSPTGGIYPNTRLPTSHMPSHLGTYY
How it was run: as §1

[5] = molecular target: ELF1 (Homo sapiens, UniProt P32519 1-619)
How it was run: as §1

[6] = molecular target: T5, EHF (Homo sapiens, UniProt Q9NZC4 1-300)
T5 sequence: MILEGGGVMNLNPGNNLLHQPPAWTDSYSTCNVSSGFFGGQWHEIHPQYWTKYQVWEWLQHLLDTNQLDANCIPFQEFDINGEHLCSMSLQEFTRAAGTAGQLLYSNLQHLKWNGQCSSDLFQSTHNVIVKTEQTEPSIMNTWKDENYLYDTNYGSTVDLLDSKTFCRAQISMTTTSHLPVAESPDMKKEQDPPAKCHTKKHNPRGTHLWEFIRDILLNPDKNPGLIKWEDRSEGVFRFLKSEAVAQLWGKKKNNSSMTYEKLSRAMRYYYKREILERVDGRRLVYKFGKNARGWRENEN
How it was run: as §1

[7] = molecular target: SPI1 (Homo sapiens, UniProt P17947 1-270)
How it was run: as §1

[8] = molecular target: SPIB (Homo sapiens, UniProt Q01892 1-262)
How it was run: as §1

[9] = molecular target: T6, ELK3 (Homo sapiens, UniProt P41970 1-407)
T6 sequence: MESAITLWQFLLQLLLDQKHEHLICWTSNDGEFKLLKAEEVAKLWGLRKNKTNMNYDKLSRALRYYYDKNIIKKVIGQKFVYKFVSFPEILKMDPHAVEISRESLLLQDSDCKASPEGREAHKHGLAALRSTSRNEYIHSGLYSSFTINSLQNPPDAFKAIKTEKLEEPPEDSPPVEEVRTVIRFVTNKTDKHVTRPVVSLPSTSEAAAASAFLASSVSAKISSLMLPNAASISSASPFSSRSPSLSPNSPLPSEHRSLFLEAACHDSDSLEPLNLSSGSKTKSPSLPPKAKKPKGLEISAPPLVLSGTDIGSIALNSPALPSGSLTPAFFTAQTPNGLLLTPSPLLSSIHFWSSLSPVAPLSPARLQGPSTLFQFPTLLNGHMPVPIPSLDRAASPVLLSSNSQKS
How it was run: as §1

ELF1, sequence (P32519 whole entry): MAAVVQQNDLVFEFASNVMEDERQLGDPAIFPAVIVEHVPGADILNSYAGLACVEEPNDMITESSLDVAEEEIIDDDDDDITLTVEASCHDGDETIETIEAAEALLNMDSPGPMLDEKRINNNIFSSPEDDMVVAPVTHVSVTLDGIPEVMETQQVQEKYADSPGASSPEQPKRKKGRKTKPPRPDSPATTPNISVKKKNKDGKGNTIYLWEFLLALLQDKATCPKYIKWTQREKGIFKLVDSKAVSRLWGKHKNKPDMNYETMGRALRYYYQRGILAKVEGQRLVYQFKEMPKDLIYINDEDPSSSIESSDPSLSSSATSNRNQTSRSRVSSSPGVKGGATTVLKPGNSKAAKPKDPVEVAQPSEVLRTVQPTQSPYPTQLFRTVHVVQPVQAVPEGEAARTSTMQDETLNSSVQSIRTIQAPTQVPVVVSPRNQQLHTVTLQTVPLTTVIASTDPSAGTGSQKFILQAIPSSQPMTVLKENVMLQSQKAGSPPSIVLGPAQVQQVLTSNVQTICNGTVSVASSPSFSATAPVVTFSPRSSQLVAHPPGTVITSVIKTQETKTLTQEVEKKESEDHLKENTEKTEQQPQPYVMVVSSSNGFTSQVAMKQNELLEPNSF
SPIB, sequence (Q01892 whole entry): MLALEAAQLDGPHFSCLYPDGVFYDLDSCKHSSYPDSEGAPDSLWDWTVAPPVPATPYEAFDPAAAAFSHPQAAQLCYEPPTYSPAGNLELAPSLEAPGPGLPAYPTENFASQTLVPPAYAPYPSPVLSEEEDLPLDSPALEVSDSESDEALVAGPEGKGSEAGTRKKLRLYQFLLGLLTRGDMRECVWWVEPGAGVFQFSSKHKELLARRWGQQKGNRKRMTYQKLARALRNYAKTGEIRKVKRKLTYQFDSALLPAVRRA

Row | Sequence | binding signal [1] | binding signal [2] | binding signal [3] | binding signal [4] | binding signal [5] | binding signal [6] | binding signal [7] | binding signal [8] | binding signal [9]
1 | CTCACG | 1.36 fold enrichment (6-mer frequency, TF over GST control) | 1.33 fold enrichment (6-mer frequency, TF over GST control) | 1.33 fold enrichment (6-mer frequency, TF over GST control) | 1.33 fold enrichment (6-mer frequency, TF over GST control) | 1.25 fold enrichment (6-mer frequency, TF over GST control) | 1.31 fold enrichment (6-mer frequency, TF over GST control) | 1.22 fold enrichment (6-mer frequency, TF over GST control) | 1.32 fold enrichment (6-mer frequency, TF over GST control) | 1.41 fold enrichment (6-mer frequency, TF over GST control)
2 | ATTTAG | 1.13 fold enrichment (6-mer frequency, TF over GST control) | 1.07 fold enrichment (6-mer frequency, TF over GST control) | 1.27 fold enrichment (6-mer frequency, TF over GST control) | 1.02 fold enrichment (6-mer frequency, TF over GST control) | 1.15 fold enrichment (6-mer frequency, TF over GST control) | 1.14 fold enrichment (6-mer frequency, TF over GST control) | 1.11 fold enrichment (6-mer frequency, TF over GST control) | 1.16 fold enrichment (6-mer frequency, TF over GST control) | 1.09 fold enrichment (6-mer frequency, TF over GST control)
3 | AAAATC | 1.16 fold enrichment (6-mer frequency, TF over GST control) | 1.11 fold enrichment (6-mer frequency, TF over GST control) | 1.22 fold enrichment (6-mer frequency, TF over GST control) | 1.18 fold enrichment (6-mer frequency, TF over GST control) | 1.15 fold enrichment (6-mer frequency, TF over GST control) | 1.2 fold enrichment (6-mer frequency, TF over GST control) | 1.14 fold enrichment (6-mer frequency, TF over GST control) | 1.17 fold enrichment (6-mer frequency, TF over GST control) | 1.1 fold enrichment (6-mer frequency, TF over GST control)
4 | ATGGCC | 1.31 fold enrichment (6-mer frequency, TF over GST control) | 1.42 fold enrichment (6-mer frequency, TF over GST control) | 1.45 fold enrichment (6-mer frequency, TF over GST control) | 1.46 fold enrichment (6-mer frequency, TF over GST control) | 1.35 fold enrichment (6-mer frequency, TF over GST control) | 1.27 fold enrichment (6-mer frequency, TF over GST control) | 1.37 fold enrichment (6-mer frequency, TF over GST control) | 1.39 fold enrichment (6-mer frequency, TF over GST control) | 1.24 fold enrichment (6-mer frequency, TF over GST control)
